Experimental data reported in PubChem BioAssay.

Molecular target: 6-phosphogluconate dehydrogenase, decarboxylating (Homo sapiens) (UniProt P52209)
Assay: inhibition of human phosphogluconate dehydrogenase – biochemical, recombinant enzyme, NADPH absorbance, primary screen (AID 1159550)
Conditions: recombinant 6PGD, NADPH absorbance 341 nm; at 10 µM; hits give high values;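 active = at least 20% inhibition of 6-phosphogluconate dehydrogenase activity; inactive = the rest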

6-phosphogluconate dehydrogenase, decarboxylating (Homo sapiens), sequence (P52209 whole entry, looked up): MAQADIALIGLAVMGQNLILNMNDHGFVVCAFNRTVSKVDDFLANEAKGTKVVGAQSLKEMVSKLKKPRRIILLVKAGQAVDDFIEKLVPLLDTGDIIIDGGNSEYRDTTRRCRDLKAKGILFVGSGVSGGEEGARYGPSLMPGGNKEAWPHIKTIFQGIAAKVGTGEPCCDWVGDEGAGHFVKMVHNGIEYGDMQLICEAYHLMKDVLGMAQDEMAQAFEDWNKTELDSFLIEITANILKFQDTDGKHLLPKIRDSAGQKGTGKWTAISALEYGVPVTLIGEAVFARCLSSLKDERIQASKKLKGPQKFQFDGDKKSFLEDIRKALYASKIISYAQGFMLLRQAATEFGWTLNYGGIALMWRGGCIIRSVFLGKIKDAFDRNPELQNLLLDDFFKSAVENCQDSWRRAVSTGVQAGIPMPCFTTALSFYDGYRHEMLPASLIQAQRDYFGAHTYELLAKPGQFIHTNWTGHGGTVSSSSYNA

inhibition, inactive:
C[C@@H]1CC[C@H]2C(C)(C)[C@H]3C[C@@]12CC[C@@]3(C)O 1.71%
COC(=O)C[C@H]1C(C)(C)C2(O)OC34CC2C(=O)[C@]1(C)C3CC[C@]1(C)C4=CC(=O)O[C@H]1c1ccoc1 (stereo partly specified) 4.12%
COC(=O)[C@]1(C)CCC[C@]2(C)c3ccc(C(C)C)cc3C(=O)CC12 (stereo partly specified) 13.7%
C[C@H](CCC(=O)O)[C@H]1CC[C@H]2[C@@H]3CC[C@@H]4C[C@H](O)CC[C@]4(C)[C@H]3C[C@H](O)[C@]12C -3.07%
COC(=O)C(O)c1ccccc1 (stereo unspecified) 1.31%
COc1cc(OC)c2c(=O)c(-c3ccccc3)coc2c1 10.4%
CC(C)=CCC/C(C)=C\CO 6.7%
COc1ccc(-c2coc3cc(OC)cc(OC)c3c2=O)cc1 4.5%
CC(=O)Oc1c(-c2ccccc2)oc2c(CC=C(C)C)c3c(c(OC(C)=O)c2c1=O)C=CC(C)(C)O3 7.48%
O=c1oc2ccccc2cc1O 15.9%
CC(=O)NC(Cc1c[nH]c2ccccc12)C(=O)O (stereo unspecified) -6.76%
COc1ccc(CC(=O)c2ccc(O)cc2O)cc1 17.5%
COc1ccc(-c2cc(=O)c3cc(OC)ccc3o2)cc1 -2.36%
COc1ccc2ccc(=O)oc2c1 6.96%
COC1=C(O)c2cc3oc(C(C)=O)c(O)c3c(O)c2C(=O)C1=O 1.87%
CC1(C)CC[C@]2(C)CC[C@]3(C)C(=CC[C@@H]4[C@@]5(C)CC[C@H](O)C(C)(C)[C@@H]5CC[C@]43C)[C@@H]2C1 10.2%
C/C=C(/C)C(=O)O[C@@H]1c2c(ccc3ccc(=O)oc23)OC(C)(C)[C@@H]1OC(C)=O 4.61%
COS(C)(=O)=O 6.76%
C/C1=C\CCC(=O)C2CC(C)(C)C2CC1 (stereo unspecified) -1.45%
NC(=O)NCCC[C@H](N)C(=O)O 15.5%
CC(C)c1c(O)ccc2c1CCC1[C@@](C)(C=O)CCC[C@]21C (stereo partly specified) -10.2%
CC(=O)O[C@@H]1C[C@H]2C(C)(C)[C@@H](O)CC[C@]2(C)[C@H]2CC[C@@]3(C)[C@H](c4ccoc4)OC(=O)[C@H]4O[C@]43[C@@]21C -6.19%
CC1(C)C(=O)C=C[C@@]2(C)C1C=C[C@]1(C)C2CC[C@@]2(C)[C@H](c3ccoc3)OC(=O)C3OC321 (stereo partly specified) -14.8%
COC1=C[C@@H](C)[C@@H]2C[C@H]3OC(=O)C[C@H]4C(C)=C(OC)C(=O)[C@H]([C@@]2(C)C1=O)[C@@]34C -9.87%
CC(=O)O[C@@H]1c2c(ccc3ccc(=O)oc23)OC(C)(C)[C@@H]1OC(=O)CC(C)C -10.5%
COC(=O)C[C@H]1C2(C)CC34OC5(C)O[C@@]6([C@H](OC(C)=O)C(OC(C)=O)[C@]7(C)C(/C(=C(/O)C(C)C)C(=O)O[C@H]7c7ccoc7)[C@@]6(O5)[C@H](OC(C)=O)[C@@]3(O)C2OC(=O)C(C)C)[C@]14C (stereo partly specified) -3.02%
COC(=O)C[C@H]1C(C)(C)[C@@H](O)[C@@H]2CC3=C4CC(O)O[C@@H](c5ccoc5)[C@]4(C)CCC3[C@@]1(C)C2=O (stereo partly specified) -13.5%
Cc1cc(=O)c2c(O)cc(O)c(C)c2o1 9.08%
COc1cc(C/C=C/c2ccccc2)c(OC)cc1O 9.29%
CC(C)CCC[C@@H](C)[C@H]1CC[C@H]2[C@@H]3C[C@@H](O)[C@@]4(O)C[C@@H](O)CC[C@]4(C)[C@H]3CC[C@]12C -2.71%
C[N+]1(C)C[C@H](O)C[C@H]1C(=O)[O-] 0.213%
CC(=O)OC(C)(C)[C@@H]1Cc2cc3ccc(=O)oc3cc2O1 2.42%
CC[C@H](CC[C@@H](C)[C@H]1CC[C@H]2[C@@H]3CC=C4C[C@@H](OC(C)=O)CC[C@]4(C)[C@H]3CC[C@]12C)C(C)C 9.08%
COc1cc(C)c(C(=O)O)c(O)c1 -0.391%
CC(=O)OC1CCC2(O)CC1(C)CCC1C2CC1(C)C (stereo unspecified) 15.6%
CC1(C)C2CC(=O)O[C@@]3(C)C4=CC(=O)O[C@@H](c5ccoc5)[C@]4(C)CCC3[C@@]2(C)C=C[C@H]1O (stereo partly specified) 9.39%
